These results are taken from PubChem BioAssay (EPA / NIEHS).

Experiment [1] can be described thus: APR_HepG2_P-H2AX_72hr: Apredica 72-hour HepG2 Assay for H2AX Phosphorylation (AID 2282916).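 Also: phospho-histone H2A.x immunostain intensity per cell marking DNA damage.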 The following applies: imaging, actives raise or lower the signal. An outline of the steps: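 Phospho-histone H2A.x immunofluorescence, multiplexed with Hoechst and c-Jun, quantified by high-content imaging. Compounds applied to HepG2 for 72 h across ten concentrations (0.39–200 uM, 0.5% DMSO), in duplicate; DMSO baseline.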

Experiment [2] in a line: APR_HepG2_MitoMembPot_72hr: Apredica 72-hour HepG2 Assay for Mitochondrial Membrane Potential (AID 2282917). The following applies: imaging, actives raise or lower the signal. An outline of the steps: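 HepG2 cells dosed 72 hr with compound at 0.39–200 uM in duplicate, 0.5% v/v DMSO final. Mitochondria stained with 250 nM MitoTracker Red CMXRos for 30 min before formaldehyde fixation, imaged by high-content fluorescence; bidirectional fit versus DMSO.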

Experiment [3] is described as follows: APR_HepG2_MitoticArrest_72hr: Apredica 72-hour HepG2 Assay for Mitotic Arrest (AID 2282918). Conditions: high-content imaging, actives raise or lower the signal. In a few lines:
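High-content imaging of fixed human HepG2 cells after 72 h compound exposure (0.39–200 uM, duplicates, 0.5% DMSO); mitotic arrest scored from phospho-histone H3 and nuclear Hoechst staining relative to DMSO.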

Experiment [4] is described as follows: APR_HepG2_MicrotubuleCSK_72hr: Apredica 72-hour HepG2 Assay for Microtubule CSK Stabilty (AID 2282919). Conditions: HepG2 microtubule cytoskeleton, high-content imaging, actives raise or lower the signal. An outline of the steps: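 HepG2, 72 hr cmpd exposure, 0.39–200 uM (10 pts, duplicate), 0.5% DMSO. 3.7% formaldehyde fix, 0.5% Triton perm, anti-alpha-tubulin/Cy5 plus Hoechst. HCS fluorescence intensity; bidirectional fit vs DMSO baseline; taxol as positive control.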

A short description of experiment [5]: APR_HepG2_P-H2AX_24hr: Apredica 24-hour HepG2 Assay for H2AX Phosphorylation (AID 2282920). Conditions: high-content imaging, actives raise or lower the signal. An outline of the steps:
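High-content imaging of phospho-histone H2A.x immunofluorescence, nuclei counterstained with Hoechst 33342, in fixed HepG2 cells. Compounds ran 0.39–200 uM in duplicate for 24 h, final DMSO 0.5%. Signal change fitted both directions against DMSO.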

Experiment [6] can be described thus: APR_HepG2_StressKinase_72hr: Apredica 72-hour HepG2 Assay for Stress Kinase (AID 2282921). The following applies: HepG2 stress kinase (phospho-c-Jun) imaging, actives raise or lower the signal. An outline of the steps: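 Stress kinase signal is phospho-c-Jun immunofluorescence (1:500 primary, Cy3 secondary) in fixed, permeabilized human HepG2 cells imaged at 20x. Exposure lasted 72 hr over ten concentrations from 0.39 to 200 uM, 0.5% DMSO, in duplicate. Bidirectional fit versus DMSO.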

Experiment [7] in a line: APR_HepG2_StressKinase_24hr: Apredica 24-hour HepG2 Assay for Stress Kinase (AID 2282922). The following applies: HepG2 stress kinase (phospho-c-Jun) imaging, actives raise or lower the signal. In a few lines:
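Read-out: phospho-c-Jun immunofluorescence (Cy3 secondary) quantified by high-content imaging at 20x, nuclei defined by Hoechst 33342. Human HepG2 liver cells dosed 24 hr, 0.39–200 uM, DMSO 0.5% v/v; gain or loss of signal fitted relative to DMSO.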

Experiment [8] in a line: APR_HepG2_MitoMass_72hr: Apredica 72-hour HepG2 Assay for Mitochondrial Mass (AID 2282924).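 Also: MitoTracker Red CMXRos stain intensity per cell imaged as mitochondrial mass.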 Conditions: high-content imaging, actives raise or lower the signal. In a few lines:
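Read-out: MitoTracker Red fluorescence intensity from automated imaging (20x, six fields per well) in human HepG2 liver cells. Dosing ran 72 hr, 0.39–200 uM, 0.5% DMSO; bidirectional curve fitting versus DMSO baseline.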

A short description of experiment [9]: APR_HepG2_NuclearSize_72hr: Apredica 72-hour HepG2 Assay for Nuclear Size (AID 2282925). Conditions: high-content imaging, actives raise or lower the signal. An outline of the steps: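 Read-out: nuclear diameter from Hoechst 33342 images (ArrayScan, 20x, six fields/well), via cell-cycle image analysis. HepG2 were dosed 0.39–200 uM for 72 hr in 0.5% DMSO. Bidirectional fit relative to DMSO.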

Experiment [10] in a line: ATG_CRE_CIS: Attagene CIS-FACTORIAL HepG2 Assay for human cAMP Responsive Element (CRE) binding protein 3 (AID 2282926). The following applies: HepG2 CRE cis-reporter, Attagene multiplexed mRNA; actives raise or lower the signal. In a few lines: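 Endogenous transcription factor activity read via CRE-regulated reporter transcripts in transfected HepG2 cells. After 24 h exposure, RNA was reverse-transcribed, amplified, fluorescently labelled and sized by capillary electrophoresis; gain or loss fitted against DMSO.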

The target of experiment [11] is CCAAT/enhancer-binding protein beta (Homo sapiens) (UniProt P17676). Kind of experiment: ATG_C_EBP_CIS: Attagene CIS-FACTORIAL HepG2 Assay for human CCAAT/Enhancer Binding Protein (C/EBP) beta (AID 2282927). Conditions: HepG2 Attagene cis-factorial transcription factor reporter; actives raise or lower the signal. An outline of the steps:
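HepG2, transient MRTU transfection, 24 h treatment. RT-PCR plus CE fluorescence; DMSO negative control, bidirectional fit.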

Experiment [12] is described as follows: ATG_CMV_CIS: Attagene CIS-FACTORIAL HepG2 Assay for human CMV (Internal Marker) (AID 2282928).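 Also: endpoint acts as a background internal control marker rather than a target.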 The following applies: HepG2 CMV promoter reporter, transcription factor profiling; actives raise or lower the signal. An outline of the steps:
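Fluorescence intensity of RT-PCR-derived reporter fragments, resolved by capillary electrophoresis, gives the signal. HepG2 liver cells bearing transfected cis-element reporters were treated 24 h; activity in either direction was fit relative to DMSO-treated controls.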

A short description of experiment [13]: ATG_DR4_LXR_CIS: Attagene CIS-FACTORIAL HepG2 Assay for human Liver X Receptor (LXR), DR4 submotif (AID 2282929). The following applies: HepG2 Attagene DR4 cis-reporter, mRNA transcription; actives raise or lower the signal. In a few lines:
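Transiently transfected HepG2 liver cells; cis-regulated reporters; 24 h dosing. RT-PCR plus CE read-out of reporter mRNA. DMSO baseline, bidirectional curve fitting.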

The nature of experiment [14]: ATG_AP_1_CIS: Attagene CIS-FACTORIAL HepG2 Assay for human Activator Protein 1 (AP-1) (AID 2282931). The following applies: HepG2 Attagene cis-factorial AP-1 reporter mRNA; actives raise or lower the signal. An outline of the steps:
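We transfected HepG2 cells transiently with a set of cis-regulated reporter transcription units, dosed them for 24 h, and quantified reporter mRNA via RT-PCR and capillary electrophoresis, scoring gain or loss of signal relative to DMSO.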

Experiment [15] is described as follows: ATG_AP_2_CIS: Attagene CIS-FACTORIAL HepG2 Assay for human Activator Protein 2 (AP-2) (AID 2282932). Conditions: HepG2 AP-2 cis-reporter, Attagene transcription factor profiling; actives raise or lower the signal. An outline of the steps: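 Liver-derived HepG2 line, cis-reporter system measuring endogenous factors; 24 h dosing; reporter mRNA detected by fluorescent RT-PCR and capillary electrophoresis.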

Experiment [16] in a line: ATG_BRE_CIS: Attagene CIS-FACTORIAL HepG2 Assay for human Bone Morphogenetic Protein (BMP) Response Element (BRE) (AID 2282933). Conditions: HepG2 BMP response element reporter, Attagene transcription factor profiling; actives raise or lower the signal. In a few lines: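 HepG2 cells transiently transfected with CIS reporter units (endogenous TF activity, BMP response element), dosed 24 h. Reporter mRNA quantified by RT-PCR, fluorescent labelling and capillary electrophoresis; bidirectional fit vs DMSO baseline.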

Experiment [17] concerns the target Retinoic acid receptor alpha (Homo sapiens) (UniProt P10276). In words: ATG_DR5_RAR_CIS: Attagene CIS-FACTORIAL HepG2 Assay for human Retinoic Acid Receptor Alpha (RARE), DR5 submotif (AID 2282934). Conditions: HepG2 Attagene cis-factorial RARE DR5 reporter, mRNA; actives raise or lower the signal. An outline of the steps:
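After 24 h of chemical exposure, transiently transfected HepG2 cells were lysed for total RNA; the DR5-regulated reporter transcript was quantified via RT-PCR and capillary electrophoresis, with activity fitted bidirectionally against DMSO.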

A short description of experiment [18]: APR_HepG2_p53Act_72hr: Apredica 72-hour HepG2 Assay for p53 Activation (AID 2282923).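 Also: average cellular p53 protein immunofluorescence intensity in HepG2 cells.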 The following applies: high-content imaging, actives raise or lower the signal. An outline of the steps: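 After 72 h with compound (ten points, 0.39 to 200 uM, final DMSO 0.5% v/v), fixed HepG2 cells were labelled with sheep anti-p53 and Hoechst 33342 and imaged; gain or loss versus DMSO scored.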

For experiment [19], the target named is Aryl hydrocarbon receptor (Homo sapiens) (UniProt P35869). Kind of experiment: ATG_Ahr_CIS: Attagene CIS-FACTORIAL HepG2 Assay for human Aryl Hydrocarbon Receptor (Ahr) (AID 2282930). Conditions: HepG2 AhR cis-factorial reporter transcription; actives raise or lower the signal. An outline of the steps:
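Endogenous factor activity is tracked through cis-promoter reporter units transfected into HepG2 cells. Transcript levels at 24 h are read by fluorescent RT-PCR and capillary electrophoresis, with activity in either direction scored relative to DMSO.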

Active and inactive are the calls of the source. The calls were made as follows: active = hit-call score of the fitted dose curve at least 0.9, where 1 is the maximum; inactive = score below 0.9.

CCAAT/enhancer-binding protein beta (Homo sapiens), sequence (P17676 whole entry, looked up): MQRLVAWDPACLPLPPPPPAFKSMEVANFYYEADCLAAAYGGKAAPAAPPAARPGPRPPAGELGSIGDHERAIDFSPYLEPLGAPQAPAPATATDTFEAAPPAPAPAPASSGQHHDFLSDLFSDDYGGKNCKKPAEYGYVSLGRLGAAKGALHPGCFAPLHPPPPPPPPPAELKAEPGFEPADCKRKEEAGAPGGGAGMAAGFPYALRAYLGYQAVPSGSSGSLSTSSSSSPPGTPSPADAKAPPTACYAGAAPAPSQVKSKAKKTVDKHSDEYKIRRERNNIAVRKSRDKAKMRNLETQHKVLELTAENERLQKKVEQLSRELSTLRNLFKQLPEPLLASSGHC
Retinoic acid receptor alpha (Homo sapiens), sequence (P10276 whole entry, looked up): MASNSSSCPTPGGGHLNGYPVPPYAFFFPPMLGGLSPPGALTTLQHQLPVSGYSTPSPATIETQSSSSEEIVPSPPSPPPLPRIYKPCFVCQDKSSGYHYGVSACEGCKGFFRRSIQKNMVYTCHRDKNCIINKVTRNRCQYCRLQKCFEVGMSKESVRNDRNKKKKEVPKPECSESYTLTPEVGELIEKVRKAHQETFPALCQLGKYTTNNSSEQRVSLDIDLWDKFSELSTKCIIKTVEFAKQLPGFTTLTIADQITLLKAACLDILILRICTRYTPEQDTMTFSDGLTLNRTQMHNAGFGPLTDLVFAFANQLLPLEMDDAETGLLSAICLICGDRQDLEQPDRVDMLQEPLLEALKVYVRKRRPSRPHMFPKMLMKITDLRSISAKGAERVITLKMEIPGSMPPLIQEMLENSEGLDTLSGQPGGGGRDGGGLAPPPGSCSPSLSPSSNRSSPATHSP
Aryl hydrocarbon receptor (Homo sapiens), sequence (P35869 whole entry, looked up): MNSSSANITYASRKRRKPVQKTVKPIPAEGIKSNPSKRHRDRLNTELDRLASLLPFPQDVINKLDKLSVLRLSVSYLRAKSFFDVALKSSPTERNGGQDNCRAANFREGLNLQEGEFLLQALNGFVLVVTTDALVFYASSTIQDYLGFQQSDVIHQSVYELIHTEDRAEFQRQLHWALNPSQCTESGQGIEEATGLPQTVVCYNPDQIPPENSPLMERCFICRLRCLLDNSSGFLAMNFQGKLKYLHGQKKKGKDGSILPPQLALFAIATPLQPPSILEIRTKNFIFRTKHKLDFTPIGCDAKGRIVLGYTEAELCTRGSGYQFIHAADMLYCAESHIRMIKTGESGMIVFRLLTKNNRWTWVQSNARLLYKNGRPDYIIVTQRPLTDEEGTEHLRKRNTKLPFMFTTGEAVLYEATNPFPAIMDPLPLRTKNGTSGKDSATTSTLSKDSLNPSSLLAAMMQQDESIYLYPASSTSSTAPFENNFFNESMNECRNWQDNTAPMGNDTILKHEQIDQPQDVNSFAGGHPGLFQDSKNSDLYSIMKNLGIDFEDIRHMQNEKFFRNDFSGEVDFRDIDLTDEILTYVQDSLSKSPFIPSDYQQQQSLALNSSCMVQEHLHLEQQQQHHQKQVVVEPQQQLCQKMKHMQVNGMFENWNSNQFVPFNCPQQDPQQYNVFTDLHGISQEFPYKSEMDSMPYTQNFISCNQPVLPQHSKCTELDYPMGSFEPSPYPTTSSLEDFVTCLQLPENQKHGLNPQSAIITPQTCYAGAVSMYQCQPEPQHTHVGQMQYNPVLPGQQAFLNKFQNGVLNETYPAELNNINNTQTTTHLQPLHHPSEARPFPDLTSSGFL

On to `O=[N+]([O-])/N=C1\NCCN1Cc1ccc(Cl)nc1`, for which the compound was called inactive in [1], in experiment [2], in experiment [3], in experiment [4], in experiment [5] and in experiment [6]. The call in experiment [7], in experiment [8], in experiment [9], in experiment [10], in experiment [11] and in experiment [12] was inactive. Besides, the result in experiment [13], in experiment [14], in [15], in [16] and in [17] was inactive.

For `CCCN(CCC)c1c([N+](=O)[O-])cc(C(F)(F)F)cc1[N+](=O)[O-]`, the compound was called inactive in experiment [1], in experiment [2], in experiment [3], in experiment [4], in experiment [5] and in [6]. In addition, the compound was called inactive in experiment [7], in [8], in [9], in experiment [10], in experiment [14] and in [15]. Moreover, in [16], the outcome was inactive. In addition, the AC50 was 2.59 µM (active) in experiment [11] and 82.3 µM (active) in experiment [12].

Regarding `O=C(O)CCCOc1ccc(Cl)cc1Cl`, the outcome in experiment [1], in experiment [2], in experiment [3], in experiment [4], in experiment [5] and in [6] was inactive. Further, the outcome in experiment [7], in experiment [18], in [8], in experiment [9], in experiment [10] and in experiment [11] was inactive. Further, the compound was classed as inactive in experiment [12], in experiment [14], in [15], in experiment [16] and in experiment [17].

Take `CCC(C)(C)C(=O)OC1=C(c2ccc(Cl)cc2Cl)C(=O)OC12CCCCC2`: the call in [1], in experiment [2], in [3], in experiment [4], in experiment [5] and in experiment [6] was inactive. Further, the result in experiment [7], in experiment [18], in experiment [8], in experiment [9], in experiment [10] and in [11] was inactive. Also, the compound was classed as inactive in [12], in experiment [14], in [15], in experiment [16] and in experiment [17].

On to `CC(C)N(C(=O)COc1nnc(C(F)(F)F)s1)c1ccc(F)cc1`, for which the call in experiment [1], in experiment [2], in experiment [4], in experiment [5], in experiment [7] and in [18] was inactive. Besides, the call in [8], in experiment [9], in [11], in [12], in [15] and in experiment [17] was inactive. Besides, the AC50 in experiment [3] was 169 µM (active); in [6] it was 113 µM (active); in [10], 31.9 µM (active); in experiment [14], 50 µM (active); in experiment [16], 34.9 µM (active).

`CCOCN(C(=O)CCl)c1c(C)cccc1CC`: the result in experiment [1], in experiment [2], in experiment [6], in [7], in [18] and in experiment [8] was inactive. In addition, the call in experiment [9], in [10], in experiment [11], in [12], in experiment [14] and in experiment [15] was inactive. The compound was called inactive in [16] and in experiment [17]. The AC50 in [3] is 93 µM (active); in experiment [4], 13.9 µM (active); in experiment [5], 30.9 µM (active).

Turning to `COP(=O)(OC)OC=C(Cl)Cl`, the call in [1], in [2], in experiment [3], in [4], in [6] and in experiment [7] was inactive. The compound was called inactive in [8], in [9], in [10], in [11], in [13] and in experiment [16]. Moreover, the AC50 is 76.2 µM (active) in experiment [5], 18.4 µM (active) in [12], 67.3 µM (active) in [14] and 50 µM (active) in experiment [15].

Regarding `CNC(=O)Oc1ccccc1OC(C)C`, the result in [1], in experiment [2], in experiment [3], in [4], in experiment [5] and in experiment [6] was inactive. Moreover, the compound was classed as inactive in [7], in experiment [18], in experiment [8], in experiment [9], in experiment [10] and in experiment [11]. Further, the call in experiment [12], in [14], in [15], in experiment [16] and in experiment [17] was inactive.

For `OCCOc1ccccc1`, the compound was called inactive in experiment [1], in experiment [2], in experiment [3], in experiment [4], in experiment [5] and in [6]. Besides, the result in [7], in experiment [18], in experiment [8], in [9], in experiment [10] and in [11] was inactive. For the same compound, the outcome in [12], in [19], in [14], in experiment [15], in experiment [16] and in [17] was inactive.
